EBNA-1 inh: blocks EBNA-1 binding to DNA | EBNA-1 DNA binding, fluorescence polarization | inhibition, % at 14.8 µM | 300,000 tested, 0.34% active | AID 1950; in the data active = inhibition above about 28%
LYPLA1 inh: counter-screen for PME1 inhibitors: inhibitors of human LYPLA1. O75608. recombinant LYPLA1, FP-Rh probe fluorescence polarization. inhibition, % at 5.9 µM. 320,000 tested, 0.16% active;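 active = inhibition above the mean of all tested compounds plus 3 SD, set per campaign, cut at about 14% in these data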;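 also: inhibitors block serine hydrolase probe labeling of LYPLA1 so polarization falls; 0% = enzyme with DMSO and 100% = wells lacking LYPLA1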
LYPLA2 inh: blocks human lysophospholipase 2, a PME1 counter-screen | O95372 | inhibition, % at 5.9 µM | recombinant LYPLA2, FP-Rh probe fluorescence polarization | 320,000 tested, 0.38% active;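 active = inhibition above the screen-wide mean plus 3 SD, limit set per campaign, cut at about 26% in these data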;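 also: 0% = LYPLA2 with DMSO and 100% = wells lacking LYPLA2 enzyme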
Target sequence (O95372 whole entry, looked up): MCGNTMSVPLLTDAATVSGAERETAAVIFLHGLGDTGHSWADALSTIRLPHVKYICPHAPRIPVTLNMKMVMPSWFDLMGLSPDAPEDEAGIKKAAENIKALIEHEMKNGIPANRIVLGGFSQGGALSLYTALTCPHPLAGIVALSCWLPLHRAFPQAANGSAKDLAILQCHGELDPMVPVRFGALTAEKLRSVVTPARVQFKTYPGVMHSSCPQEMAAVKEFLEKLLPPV
LANA-H2B inh: blocks KSHV LANA binding to histone H2A/H2B; AID 2629; cell-free LANA-H2A/H2B peptide, fluorescence polarization; inhibition, % (test concentration not listed); Q9QR71; 320,000 tested, 0.6% active; in the data active = inhibition mostly above about 10%, no sharp cut-off; inactive = mostly below about 6.7%
ZTA counter: ZTA (EBV) inhibition in EBNA-1 counter-screen. P03206. ZTA-DNA binding, fluorescence polarization. inhibition, % at 11 µM. 320,000 tested, 0.15% active. AID 2234; in the data active = inhibition above about 33%
Target sequence (P03206 whole entry, looked up): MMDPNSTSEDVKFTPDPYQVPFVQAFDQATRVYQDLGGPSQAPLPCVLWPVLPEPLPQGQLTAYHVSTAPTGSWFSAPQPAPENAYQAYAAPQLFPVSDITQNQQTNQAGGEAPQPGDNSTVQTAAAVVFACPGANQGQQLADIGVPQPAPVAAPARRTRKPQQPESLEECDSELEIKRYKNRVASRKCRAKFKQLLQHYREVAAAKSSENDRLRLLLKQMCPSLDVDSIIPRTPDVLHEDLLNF
An asterisk follows results filed as active; / = no result given; + = active, no number; ! = not active in a repeat. In the library only some 1.4% were active in any assay of this set; here they are far more common.

SMILES	EBNA-1 inh	LYPLA1 inh	LYPLA2 inh	LANA-H2B inh	ZTA counter
CN(C)c1ccc(N/C=C/C(=O)C(C)(C)C)cc1	+	-4	-5	-4	+
COc1ccccc1C1C(C(=O)c2sc(C)nc2C)=C(O)C(=O)N1CCN1CCOCC1 (stereo unspecified)	1	-4	-1	17*	22
CC(=O)Nc1cccc(-c2cnc(N)c(C(=O)c3cccnc3)n2)c1	/	/	/	-7	/
COc1ccc(NC(=O)Cn2cnc3ccccc3c2=O)cc1OC	-5	-3	4	16	-1
CCN(CC)c1ccc(SS(=O)(=O)O)cc1	-4	0	-3	35*!	-1
CCOC(=O)N1CCN(C(c2ccc(Cl)cc2)c2sc3nc(C)nn3c2O)CC1 (stereo unspecified)	-3	3	16	-5	-4
CCN(CCn1cccn1)C(=O)c1cc(COc2ccccc2SC)on1	/	/	/	6	/
COc1ccc2nc(NC(=O)CSC(C)C(=O)Nc3cc(C)on3)sc2c1 (stereo unspecified)	-5	2	-3	17*	3
CC(=O)Nc1cc(OC(C)=O)c2nonc2c1OC(C)=O	7	81*	95*	-7	70*
CC(NC(=O)C(=O)NN=C1CCCCCCCCCCC1)c1ccccc1 (stereo unspecified)	-2	1	-5	12*	9
CC12CCC(=O)N1C(C(=O)Nc1cc(Cl)ccc1N1CCOCC1)CS2 (stereo unspecified)	-6	1	2	-5	-23
Cc1cc(C)cc(S(=O)(=O)c2cnc3ccccc3n2)c1	-27	0	-2	14*	11
COC(=O)c1ccccc1NC1CC(=O)N(c2c(C)cccc2C)C1=O (stereo unspecified)	-9	-5	-7	96*	-2
CC(C)CN(C(=O)COC(=O)CCC(=O)c1ccc(F)cc1)c1c(N)n(Cc2ccccc2)c(=O)[nH]c1=O	4	-3	-5	0	-9
COc1cc(/C=C/C(=O)OCC(=O)NCCN2C(=O)CSC2=O)ccc1OCC#N	/	-4	-5	0	14
O=C(O)c1ccccc1C(=O)N1CCN(S(=O)(=O)c2cccc(C(F)(F)F)c2)CC1	/	/	/	43*	/
C=CCn1c(=O)c2c(nc3n2CC(C)CN3CCc2ccccc2)n(C)c1=O (stereo unspecified)	4	-1	1	0	8
Cc1c(NC(=O)C(C)N(c2ccccc2)S(C)(=O)=O)c(=O)n(-c2ccccc2)n1C (stereo unspecified)	-10	-1	-6	40*	-10
COc1ccccc1P(=O)(c1ccccc1)c1ccc([N+](=O)[O-])cc1 (stereo unspecified)	6	5	6	-3	2
Cc1cc(C)cc(C(=O)Nn2cnnc2)c1	-22	-4	-5	-5	-2
O=C(NCCN1CCOCC1)/C(=C/c1ccco1)NC(=O)c1ccccc1	6	1	1	-3	-9
Cc1noc(C)c1CSc1nnc2n(-c3ccccc3)c(=O)c3ccccc3n12	-1	2	2	21*	-31
Cc1ccc(C)c(S(=O)(=O)/N=C2\C=C(NS(=O)(=O)c3ccccc3)C(=O)c3ccccc32)c1	-9	-13	-20	31*	12
COc1ccc(S(=O)(=O)N2CCC(C(=O)NCCC(=O)NCc3ccccc3OC)CC2)cc1	9	-5	5	14*	3
COc1ccc(CN2CC(C(=O)NCCCN3CCCC(C)C3)CC2=O)cc1 (stereo unspecified)	-5	-1	1	-1	3
SMILES	EBNA-1 inh	LYPLA1 inh	LYPLA2 inh	LANA-H2B inh	ZTA counter
COc1ccc(/C=C\C(=O)c2c(O)ccc3c(C)cc(=O)oc23)cc1OC	-7	2	6	16*	4
O=C(Nc1ccc(N2CCN(C(=O)c3ccccc3)CC2)cc1)c1ccc2c(c1)OCCO2	-7	-4	-1	0	-3
CCN(CCn1cccn1)C(=O)c1cc(COc2cc(C)ccc2C)on1	/	/	/	37*	/
CC(=O)N(CCCNC(=O)c1ccccc1)C(=O)c1ccccc1	2	0	-5	0	-8
COC/C=C/C1=CC2=CC(=O)C(C)(OC(=O)c3cnc4ccccc4n3)C(=O)C2=CN1CCOC (stereo unspecified)	6	-2	1	-2	8
O=C(C1CC(=O)N(c2ccc(Cl)cc2)C1)N1CCN(Cc2ccc3c(c2)OCO3)CC1 (stereo unspecified)	6	4	9	0	-6
O=C(O)c1ccccc1SCc1csc(-c2ccccc2)n1	-9	2	6	12*	-13
O=C(c1ccncc1)N1CCN(S(=O)(=O)c2cccc(C(F)(F)F)c2)CC1	/	5	6	2	-2
COc1ccc2c(c1)c1ncn(CCN3CCCC3)c(=O)c1n2C	-5	1	0	2	-22
Cc1c(NC(=S)NC(=O)c2cccc3ccccc23)cccc1C(=O)O	9	-2	1	-2	-1
COc1ccccc1N1CCN(C(=O)c2cc3cc(C)ccc3[nH]2)CC1	-7	0	3	15*	-21
COc1ccc(CNC(=O)c2cc(=O)c3cc(C)cc(C)c3o2)cc1	3	-2	-2	1	2
COCC(C)NC(=O)c1cc(-c2ccccc2OC)on1 (stereo unspecified)	5	1	1	21*	7
CC(=O)Oc1ccc(N2C(=O)C3C(C2=O)C2C=CC3C23CC3)cc1[N+](=O)[O-] (stereo unspecified)	-7	0	7	11*	-20
CN1CCc2c(sc(/N=C/c3c[nH]c4ccccc34)c2C#N)C1	5	-3	-3	38*	23
Cc1ccc(C)c(NC(=O)CSc2nnc(-c3ccncc3)o2)c1	2	0	-3	6	-9
CCOc1ccc(NC(=O)N2CCC(NC(=O)C(Cc3ccccc3OC)NC(C)=O)CC2)cc1 (stereo unspecified)	-5	4	1	6	-10
CCn1c(CC(=O)Nc2ccc(C)cc2)nnc1SCC(=O)N1CCOCC1	0	-1	2	-3	-9
CCOc1ccc(C(=O)C2CCN(C(=O)c3ccccc3C(=O)O)CC2)cc1	2	0	0	4	-8
Cc1ccnc(NS(=O)(=O)c2ccc(NC(=O)c3cc(-c4ccccc4)nc4ccccc34)cc2)n1	7	1	-4	1	7
CCN(CC)c1ccc2c(c1)CCCN2	-2	6	5	20*	-11
CC(=O)NC1=C(Nc2ccc(N(C)C)cc2)C(=O)c2ccccc2C1=O	41*	-2	-2	7	37*
COC(=O)CSc1ncccc1-c1nc2ccccc2[nH]1	-3	-4	-7	-2	11
COc1ccccc1NS(=O)(=O)c1cccc(NC(=O)c2cncc(Br)c2)c1	/	/	/	3	/
